The target of assay [1] is Lysosomal acid glucosylceramidase (Homo sapiens) (UniProt P04062). The experiment in a line: Glucocerebrosidase-p2 (AID 348; in the data active = potency below about 10 µM; also: potency is read from the fitted curve at half-maximal effect). The note with it: purified GBA, blue fluorogenic substrate, 40 min. Put shortly:
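Normal human glucocerebrosidase (0.2 nM) with blue fluorogenic substrate (80 uM final) in citrate/phosphate pH 5.9 with 10mM sodium taurocholate, 0.01% tween-20; 40 min RT, NaOH/glycine stop; fluorescence Ex 365/Em 440; AC50 from a titration from 0.6 nM upwards.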

A short description of assay [2]: AP1 Signaling Pathway (AID 357; active = well fitted curve in either direction with a large enough effect, not every such curve was filed as active;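 also: ME-180 reporter cells stimulated with EGF at its EC50 level; % is scaled to controls: 0 for no effect and ±100 for the full control effect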). Conditions: ME-180 AP-1-bla reporter, EGF-induced, beta-lactamase ratio, 5 h; at 7.69 µM (top of the series) unless noted. Put shortly: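 In this screen, ME-180 cells in Opti-MEM with 0.5% dialyzed FBS received EC50 EGF and compound titrations for 5 h. AP-1 reporter beta-lactamase was detected via CCF4 ratio, giving AC50 for positive and negative modulators.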

The target in assay [3] is Cytochrome P450 1A2 (Homo sapiens) (UniProt P05177). The experiment in a line: p450-cyp1a2 (AID 410; calls by dose curve; also: potency is read from the fitted curve at half-maximal effect;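 as to activity change, negative = inhibition: -100% = full effect of reference inhibitor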). Conditions: recombinant CYP1A2, luciferin-ME demethylation, luminescence; series mostly up to 57 µM. Put shortly:
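20nM CYP1A2, 100uM Luciferin-ME (=Km), 100mM KPO4; cpd 10 min RT; +NADPH regen, 60 min RT; stop/detect 20 min; luminescence. Normalized to furafylline 57 uM = full inhibition.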

The nature of assay [4]: NFAT Signaling Pathway (AID 444; active = well fitted curve in either direction with a large enough effect, not every such curve was filed as active;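 also: carbachol stimulus at about its EC50 of 1 µM final; % is scaled to controls: 0 for no effect and ±100 for the full control effect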). Conditions: Jurkat NFAT-bla M1, carbachol, beta-lactamase ratio, 5 h; at 7.69 µM (top of the series) unless noted. In a few lines:
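Read-out: CCF4 FRET ratio (460 nm/530 nm) after 1 h RT dye loading, used for %activity and AC50 from titration series. Cells: Jurkat NFAT-β-lactamase/M1 line, treated with compound plus 1 uM carbachol for 5 h, 37 °C.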

Assay [5] is described as follows: Stat Signaling Pathway (AID 446; active = well fitted curve in either direction with a large enough effect, not every such curve was filed as active;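 also: ME-180 cervical cancer cells given 40 pM IL-6 alongside compound; SIE-controlled beta-lactamase reporter measured as 460/530 nm FRET emission ratio; % is scaled to controls: 0 for no effect and ±100 for the full control effect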). The note with it: ME-180 (cervical carcinoma) SIE beta-lactamase reporter, IL-6 stimulated, 5 h; at 7.69 µM (top of the series) unless noted. Put shortly:
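Emission at 460 and 530 nm (excitation 405 nm) reports SIE-controlled beta-lactamase in ME-180 cells. Cells received compound with 40 pM IL-6 for 5 hrs at 37 C; data scaled between 300 pM IL-6 and 125 nM JAK-inhibitor controls.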

For assay [6], the target named is Glucocorticoid receptor (Homo sapiens) (UniProt P04150). In words: GR-GFP Redistribution (AID 450;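 active = compounds whose dose series gives a full or clear partial fitted curve of increased nuclear translocation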; also: potency is read from the fitted curve at half-maximal effect). Conditions: U2OS GR-GFP nuclear translocation, laser cytometry, 2 h.
Assay [7] has the same target. In words: GR-EFC Redistribution (AID 451; calls by dose curve; also: potency is read from the fitted curve at half-maximal effect). Conditions: CHO-K1 GR-EFC translocation, beta-gal luminescence, 2 h. In a few lines:
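Translocation of GR-ED fusion to nuclear EA restores b-gal, read by luminescence after 1 h room-temperature detection. Engineered CHO-K1 biosensor cells, 1,000/well, exposed 2 h at 37 C to titrations up to 46 uM final.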

Assay [8] deals with Mitogen-activated protein kinase 10 (Mus musculus) (UniProt Q61831). The experiment in a line: JNK3 AlphaScreen Assay (AID 530; active = well fitted curve in either direction with a large enough effect, not every such curve was filed as active;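 also: kinase came from lysate of stimulated human HepG2 cells; signal reports phosphorylation of biotinylated GST-cJun 1-79 at Ser73 with 10 µM ATP; % is scaled to controls: 0 for no effect and ±100 for the full control effect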). The note with it: JNK3 lysate, c-Jun phosphorylation; series mostly up to 57.1 µM. Put shortly:
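Kinase buffer: 20 mM Tris-HCl pH 7.6, 10 mM MgCl2, 1 mM DTT, 0.1 mM Na3VO4, 0.01% Tween-20; ATP 10 uM. Substrate biotin-GST-cJun(1-79), enzyme from activated HepG2 lysates. Detection by Ser73 phospho-antibody AlphaScreen.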
A general note: Bead proximity is the source of the signal in Alpha formats.

Assay [9] concerns the target Dual specificity protein kinase CLK4 (Homo sapiens) (UniProt Q9HAZ1). The experiment in a line: qHTS Assay for Inhibitors of CDC-like Kinase 4 (Kinase-Glo Assay) (AID 1770). Also: nearly all actives have a fitted effect of over 65% in size. Also: potency is read from the fitted curve at half-maximal effect. Conditions: recombinant Clk4, Kinase-Glo ATP depletion luminescence; series mostly up to 66.7 µM. In a few lines: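 Inhibition was judged from remaining ATP, measured by Ultra-Glo luciferase bioluminescence after Clk4 (25 nM) had acted on RS peptide at 1 uM ATP for 4.5 hours, room temperature.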
(Quantitative high-throughput screening tests each substance at several concentrations.)

The target is the same in assay [10]. The experiment in a line: qHTS Assay for Inhibitors of CDC-like Kinase 4 (ADP-Glo Assay) (AID 1771). Also: nearly all actives have a fitted effect of over 70% in size. Also: potency is read from the fitted curve at half-maximal effect. Conditions: recombinant CLK4, ADP-Glo luminescence; series mostly up to 80 µM. In a few lines: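 25 nM Clk4, 100 uM RS peptide, 1 uM ATP (final); 2 mM MgCl2, 0.5 mM EGTA, 2.5 mM DTT, 0.01% Triton X-100; 1 hr RT. ADP-Glo readout: ATP depletion 45 min, conversion/luciferase 30 min, luminescence.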

For assay [11] the target is unchanged. In words: qHTS Assay for Inhibitors of CDC-like Kinase 4 (ADP-FP Assay) (AID 1795). Also: nearly all actives have a fitted effect of over 60% in size. Also: potency is read from the fitted curve at half-maximal effect. Conditions: Transcreener ADP fluorescence polarization; series mostly up to 50 µM. In a few lines: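 Inhibition of ADP formation by 6.25 nM Clk4 is measured using 1 uM ATP and 100 uM RS repeat peptide over one hour. Produced ADP displaces a fluorescent tracer from antibody, lowering polarization.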

Assay [12] concerns the target Ubiquitin carboxyl-terminal hydrolase 1 (Homo sapiens) (UniProt O94782). In words: Inhibitors of USP1/UAF1: Pilot qHTS (AID 504865).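 Also: rhodamine fluorescence freed from ubiquitin-rhodamine substrate followed over time; top concentration of the series differs between compounds; % is scaled to controls: 0 for no effect and ±100 for the full control effect; nearly all actives have a fitted effect of over 35% in size.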 Conditions: purified USP1/UAF1, Ub-rhodamine cleavage fluorescence; series mostly up to 54.9 µM. Put shortly: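 Kinetic fluorescence assay: 1nM USP1/UAF1, 15 min compound preincubation, then 150nM Ub-Rho; 480/540 nm.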
The nature of assay [13]: Primary qHTS for small molecule stabilizers of the endoplasmic reticulum resident proteome: Secreted ER Calcium Modulated Protein (SERCaMP) assay (AID 1508630). Also: % is scaled to controls: 0 for no effect and ±100 for the full control effect. The note with it: SH-SY5Y GLuc-SERCaMP (Gaussia luciferase released on ER calcium loss) secretion, thapsigargin, luminescence; series mostly up to 38.4 µM. Put shortly:
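The SH-SY5Y reporter protocol was run at 3 concentrations up to 38.3 uM (primary) or 11 concentrations (follow-up): 16 h compound, 100 nM thapsigargin for 4 h, then extracellular luciferase luminescence.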

The target of assay [14] is 3',5'-cyclic-AMP phosphodiesterase 4B (Homo sapiens) (UniProt Q07343). The experiment in a line: qHTS Assay for Inhibitors of PDE-IV (AID 607; active = well fitted activation curve with a large enough effect in the main read-out, with a control signal flat, not every such curve was filed as active; also: % of control where 0% means no effect). The note with it: HEK293 ACTOne CNG channel cells, membrane potential fluorescence; series mostly up to 22.9 µM. Put shortly: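 The readout is membrane depolarisation from a cAMP-sensing CNG channel, detected with a potential dye at ex 535/em 590. Cells were HEK293-derived (endogenous PDE-IV) at 1000 cells/well, titrated up to 22.9 uM final.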

Assay [15] deals with Rap guanine nucleotide exchange factor 3 (Homo sapiens) (UniProt O95398). In words: Confirmatory qHTS for agonist of cAMP-regulated guanine nucleotide exchange factor 3 (EPAC1) (AID 1645881).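 Also: EPAC1 catalysed release of BODIPY-GDP from Rap1B seen as fluorescence loss; 100% = effect of cAMP agonist control; nearly all actives have a fitted effect of over 75% in size.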 The note with it: EPAC1 Rap1B BODIPY-GDP exchange fluorescence; series mostly up to 154 µM.
Assay [16] deals with Rap guanine nucleotide exchange factor 4 (Homo sapiens) (UniProt Q8WZA2). In words: Confirmatory qHTS for agonist of cAMP-regulated guanine nucleotide exchange factor 4 (EPAC2) (AID 1645884).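 Also: nucleotide exchange releases bodipy-GDP from Rap1 and this lowers its fluorescence; % is scaled to controls: 0 for no effect and ±100 for the full control effect; nearly all actives have a fitted effect of over 65% in size.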 Conditions: EPAC2 GEF activity, Rap1B-BODIPY-GDP fluorescence; series mostly up to 154 µM.
Assay [17] concerns the target Cytochrome P450 3A4 (Homo sapiens) (UniProt P08684). The experiment in a line: qHTS Assay for Activators of Cytochrome P450 3A4 (AID 885). Also: nearly all actives have a fitted effect of over 65% in size. The note with it: recombinant CYP3A4, Luciferin-PPXE luminescence, 60 min; series mostly up to 57.1 µM. Put shortly:
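Activators are scored by enhanced luminescence from CYP3A4 conversion of luciferin-PPXE (25uM, equal to KM) to luciferin, after 60 min at RT with an NADPH-regenerating system.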

These results are taken from PubChem BioAssay (NCATS).

Unmarked numbers belong to inactive results. Records with an inconclusive call do not appear. Calls of active or inactive are those of the source. Unless noted, calls follow the shape of the dose curve; as a rule, active = well fitted curve in the direction sought with a large enough effect; inconclusive = small, poorly fitted or top-dose-only effect, or another doubt; inactive = no such curve, though single readings can be large; an effect the other way counts as inactive or inconclusive. Bounds are passed on as bounds.

Chain of Lysosomal acid glucosylceramidase (Homo sapiens) (P04062 whole entry, looked up): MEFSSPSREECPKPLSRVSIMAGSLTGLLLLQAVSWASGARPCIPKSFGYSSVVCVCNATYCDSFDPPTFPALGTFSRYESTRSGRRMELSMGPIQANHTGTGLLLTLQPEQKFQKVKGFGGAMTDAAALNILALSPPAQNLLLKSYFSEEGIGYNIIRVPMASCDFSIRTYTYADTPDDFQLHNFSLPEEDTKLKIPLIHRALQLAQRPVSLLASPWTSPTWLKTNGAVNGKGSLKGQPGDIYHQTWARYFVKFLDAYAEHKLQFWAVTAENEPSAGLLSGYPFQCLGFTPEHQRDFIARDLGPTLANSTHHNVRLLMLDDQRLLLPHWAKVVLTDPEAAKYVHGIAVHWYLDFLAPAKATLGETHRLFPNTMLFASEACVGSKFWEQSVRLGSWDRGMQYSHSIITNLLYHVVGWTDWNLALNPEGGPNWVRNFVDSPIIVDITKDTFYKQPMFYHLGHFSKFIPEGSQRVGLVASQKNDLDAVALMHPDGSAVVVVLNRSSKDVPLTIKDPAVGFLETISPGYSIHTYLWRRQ
Chain of Dual specificity protein kinase CLK4 (Homo sapiens) (Q9HAZ1 whole entry, looked up): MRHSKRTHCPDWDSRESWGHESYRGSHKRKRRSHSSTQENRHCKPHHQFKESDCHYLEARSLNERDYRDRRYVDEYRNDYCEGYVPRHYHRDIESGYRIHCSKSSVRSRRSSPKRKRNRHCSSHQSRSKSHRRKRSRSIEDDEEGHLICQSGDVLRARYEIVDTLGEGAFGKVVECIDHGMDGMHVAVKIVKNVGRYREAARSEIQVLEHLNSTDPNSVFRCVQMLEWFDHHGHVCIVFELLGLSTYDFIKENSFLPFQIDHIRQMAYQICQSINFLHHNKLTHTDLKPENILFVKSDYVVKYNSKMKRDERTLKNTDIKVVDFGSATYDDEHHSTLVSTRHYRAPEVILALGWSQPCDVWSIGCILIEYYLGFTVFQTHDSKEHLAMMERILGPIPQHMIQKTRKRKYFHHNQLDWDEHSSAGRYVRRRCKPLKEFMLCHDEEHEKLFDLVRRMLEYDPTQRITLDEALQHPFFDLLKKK
Chain of Rap guanine nucleotide exchange factor 3 (Homo sapiens) (O95398 whole entry, looked up): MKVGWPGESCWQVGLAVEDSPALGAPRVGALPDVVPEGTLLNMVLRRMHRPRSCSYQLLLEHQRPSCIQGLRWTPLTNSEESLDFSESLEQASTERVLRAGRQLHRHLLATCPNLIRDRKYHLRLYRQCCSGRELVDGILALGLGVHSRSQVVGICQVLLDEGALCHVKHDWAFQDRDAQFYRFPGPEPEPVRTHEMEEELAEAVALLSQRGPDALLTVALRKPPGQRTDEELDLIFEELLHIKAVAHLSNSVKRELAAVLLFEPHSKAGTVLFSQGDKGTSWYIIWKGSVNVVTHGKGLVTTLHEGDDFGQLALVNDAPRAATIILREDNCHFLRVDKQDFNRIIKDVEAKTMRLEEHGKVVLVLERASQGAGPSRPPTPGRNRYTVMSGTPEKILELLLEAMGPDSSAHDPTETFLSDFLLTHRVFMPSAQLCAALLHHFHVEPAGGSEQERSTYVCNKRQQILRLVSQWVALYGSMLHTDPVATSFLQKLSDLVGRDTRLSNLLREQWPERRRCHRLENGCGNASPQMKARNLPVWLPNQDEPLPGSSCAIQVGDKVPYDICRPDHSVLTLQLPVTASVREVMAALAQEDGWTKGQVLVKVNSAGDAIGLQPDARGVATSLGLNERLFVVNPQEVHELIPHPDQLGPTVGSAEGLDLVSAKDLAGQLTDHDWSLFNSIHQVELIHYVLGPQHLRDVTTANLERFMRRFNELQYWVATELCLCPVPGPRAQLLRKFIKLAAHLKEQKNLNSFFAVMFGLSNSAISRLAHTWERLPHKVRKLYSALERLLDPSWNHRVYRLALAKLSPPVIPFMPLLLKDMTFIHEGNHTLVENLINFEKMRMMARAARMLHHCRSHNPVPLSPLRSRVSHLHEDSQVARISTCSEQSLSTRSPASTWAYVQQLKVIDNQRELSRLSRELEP
Chain of Glucocorticoid receptor (Homo sapiens) (P04150 whole entry, looked up): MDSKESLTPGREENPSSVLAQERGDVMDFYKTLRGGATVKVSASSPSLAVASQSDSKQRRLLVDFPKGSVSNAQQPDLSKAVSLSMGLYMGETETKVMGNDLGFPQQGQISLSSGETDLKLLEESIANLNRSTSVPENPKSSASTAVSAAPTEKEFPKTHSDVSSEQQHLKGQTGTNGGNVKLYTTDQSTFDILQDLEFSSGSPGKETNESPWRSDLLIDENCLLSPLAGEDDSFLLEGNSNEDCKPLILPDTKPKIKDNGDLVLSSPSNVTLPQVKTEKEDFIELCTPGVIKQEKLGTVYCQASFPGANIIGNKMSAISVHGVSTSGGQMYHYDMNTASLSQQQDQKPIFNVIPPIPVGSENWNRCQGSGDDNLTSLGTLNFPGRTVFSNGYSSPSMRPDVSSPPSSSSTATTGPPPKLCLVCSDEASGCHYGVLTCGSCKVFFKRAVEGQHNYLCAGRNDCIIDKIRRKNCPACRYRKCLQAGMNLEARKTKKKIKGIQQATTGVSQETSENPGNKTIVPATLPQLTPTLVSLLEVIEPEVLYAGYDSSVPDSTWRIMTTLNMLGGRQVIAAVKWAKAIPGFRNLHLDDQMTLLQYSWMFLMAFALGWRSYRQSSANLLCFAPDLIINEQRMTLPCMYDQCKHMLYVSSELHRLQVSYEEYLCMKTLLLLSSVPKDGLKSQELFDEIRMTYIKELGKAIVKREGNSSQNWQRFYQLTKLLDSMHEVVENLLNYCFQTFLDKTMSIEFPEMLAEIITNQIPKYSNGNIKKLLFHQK
Chain of Ubiquitin carboxyl-terminal hydrolase 1 (Homo sapiens) (O94782 whole entry, looked up): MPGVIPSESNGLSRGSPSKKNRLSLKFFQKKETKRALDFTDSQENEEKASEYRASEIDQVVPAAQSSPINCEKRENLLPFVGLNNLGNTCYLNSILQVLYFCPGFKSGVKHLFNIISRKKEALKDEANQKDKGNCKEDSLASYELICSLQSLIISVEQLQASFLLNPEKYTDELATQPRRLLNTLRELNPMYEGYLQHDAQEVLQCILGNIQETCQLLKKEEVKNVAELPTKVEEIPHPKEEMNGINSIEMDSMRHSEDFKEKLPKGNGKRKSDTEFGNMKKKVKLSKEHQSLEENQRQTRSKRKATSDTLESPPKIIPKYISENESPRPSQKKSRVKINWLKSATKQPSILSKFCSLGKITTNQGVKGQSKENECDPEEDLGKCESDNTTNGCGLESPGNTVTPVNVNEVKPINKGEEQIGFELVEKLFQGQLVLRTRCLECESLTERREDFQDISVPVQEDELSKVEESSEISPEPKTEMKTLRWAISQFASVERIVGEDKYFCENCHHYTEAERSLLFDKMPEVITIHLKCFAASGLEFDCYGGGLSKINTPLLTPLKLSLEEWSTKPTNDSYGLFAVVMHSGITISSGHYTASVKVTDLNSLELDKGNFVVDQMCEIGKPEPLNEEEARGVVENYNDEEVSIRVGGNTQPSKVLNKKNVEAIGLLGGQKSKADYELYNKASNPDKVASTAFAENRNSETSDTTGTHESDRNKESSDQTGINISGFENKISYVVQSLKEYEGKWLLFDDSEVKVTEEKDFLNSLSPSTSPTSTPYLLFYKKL
Chain of Cytochrome P450 1A2 (Homo sapiens) (P05177 whole entry, looked up): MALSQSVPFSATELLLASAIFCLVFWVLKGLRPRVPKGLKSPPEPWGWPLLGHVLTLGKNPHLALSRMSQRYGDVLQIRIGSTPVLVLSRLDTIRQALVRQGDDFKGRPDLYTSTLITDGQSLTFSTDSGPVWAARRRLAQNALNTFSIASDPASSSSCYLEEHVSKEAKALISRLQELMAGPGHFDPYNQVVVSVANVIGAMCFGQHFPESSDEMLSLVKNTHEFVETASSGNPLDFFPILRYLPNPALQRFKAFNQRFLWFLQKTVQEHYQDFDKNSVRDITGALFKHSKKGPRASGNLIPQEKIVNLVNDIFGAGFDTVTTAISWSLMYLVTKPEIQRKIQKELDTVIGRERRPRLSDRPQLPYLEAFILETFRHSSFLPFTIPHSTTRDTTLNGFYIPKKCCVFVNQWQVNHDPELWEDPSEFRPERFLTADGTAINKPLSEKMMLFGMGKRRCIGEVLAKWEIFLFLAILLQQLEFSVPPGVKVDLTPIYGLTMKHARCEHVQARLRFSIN
Chain of 3',5'-cyclic-AMP phosphodiesterase 4B (Homo sapiens) (Q07343 whole entry, looked up): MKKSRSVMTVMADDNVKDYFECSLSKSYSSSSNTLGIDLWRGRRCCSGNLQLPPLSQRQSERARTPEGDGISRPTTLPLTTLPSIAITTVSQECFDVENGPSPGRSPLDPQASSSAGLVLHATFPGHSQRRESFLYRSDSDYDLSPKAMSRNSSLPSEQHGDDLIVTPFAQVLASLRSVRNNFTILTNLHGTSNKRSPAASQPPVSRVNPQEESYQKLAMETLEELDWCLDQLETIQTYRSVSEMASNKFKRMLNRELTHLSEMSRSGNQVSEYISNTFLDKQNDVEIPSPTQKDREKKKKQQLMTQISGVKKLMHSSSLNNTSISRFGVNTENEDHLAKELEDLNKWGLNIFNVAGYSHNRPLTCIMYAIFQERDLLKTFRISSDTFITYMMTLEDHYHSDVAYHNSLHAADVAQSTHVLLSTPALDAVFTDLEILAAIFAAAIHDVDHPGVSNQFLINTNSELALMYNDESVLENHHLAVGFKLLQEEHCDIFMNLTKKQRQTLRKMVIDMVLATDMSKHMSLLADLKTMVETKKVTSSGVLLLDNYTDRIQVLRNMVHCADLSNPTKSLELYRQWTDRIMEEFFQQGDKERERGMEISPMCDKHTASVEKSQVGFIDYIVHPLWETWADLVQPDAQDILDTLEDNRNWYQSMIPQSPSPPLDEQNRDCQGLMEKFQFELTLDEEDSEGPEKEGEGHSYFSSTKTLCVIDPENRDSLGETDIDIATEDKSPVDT

Take `N#Cc1cccc(-c2ccc3ncnc(NC4CCNCC4)c3c2)c1`: the Potency was over 11.4 µM in assay [1]; 15.8 µM (active) in assay [3]; over 46 µM in [6]; over 46 µM in assay [7]; 12.6 µM (active) in assay [9]; 14.1 µM (active) in assay [10]. In [11], the Potency was 14.1 µM (active). Moreover, the activity change, negative = inhibition was -6.77% in assay [2] and 3.08% in assay [4]. The activity, negative = inhibition in assay [5] was -3.89%. Moreover, the Potency entry in assay [8] and in assay [12] was “inactive” throughout. Besides, in assay [13], the result was inactive.
Turning to `COc1cccc(Nc2ncc3nc(-c4ccccc4)c(=O)n(C)c3n2)c1`, the Potency is over 11.4 µM in assay [1], 3.16 µM (active) in assay [3], over 9.22 µM in [6] and over 46 µM in assay [7]. Besides, the activity change, negative = inhibition was -7.32% in assay [2] and -6.92% in assay [4]. Moreover, in [5], the activity, negative = inhibition was 4.13%. For the same compound, the Potency result in assay [8], in assay [9], in assay [10], in assay [11] and in assay [12] was “inactive” throughout. Moreover, the result in assay [13] was inactive.
Take `CCNc1ncc2nc(-c3cn(C)c4ccccc34)c(=O)n(Cc3cccs3)c2n1`: the Potency in [1] is over 11.4 µM; in assay [3], 6.31 µM (active); in assay [6] it was over 9.22 µM; in assay [7] it was over 46 µM. Besides, the activity change, negative = inhibition in assay [2] was -13.1%; in [4], 8.06%. For the same compound, in [5], the activity, negative = inhibition was 23.5%. Also, the Potency entry in assay [8], in assay [14], in assay [9], in assay [10], in [11] and in assay [12] was “inactive” in each case. The outcome in assay [13] was inactive.
Take `COc1ccc(Nc2ncc3nc(-c4cccs4)c(=O)n(Cc4cccc(OC)c4)c3n2)cc1`: the Potency in assay [1] is over 11.4 µM; in assay [6] it was over 9.22 µM; in assay [7] it was over 46 µM. Moreover, the activity change, negative = inhibition is -12.3% in [2] and -11.6% in assay [4]. The Potency entry in assay [3], in assay [8], in [14], in [9], in [10] and in assay [11] was “inactive” throughout. For the same compound, the Potency result in assay [12] was “inactive”. The activity, negative = inhibition in [5] is -8.74%. Also, the result in [13] was inactive.
In the case of `COc1cccc(-c2nc(NCc3ccc(OC)cc3OC)c3ccccc3n2)c1`, the values for the activity change, negative = inhibition in [2] and in assay [4] were -5.61% and -23.1%, respectively. The activity, negative = inhibition in assay [5] was -8.78%. The Potency in assay [6] and in assay [7] was over 46 µM in each case. Moreover, the Potency entry in [8], in [9], in assay [10], in assay [11], in assay [15] and in assay [16] was “inactive” each time. Further, the result in [13] was inactive.
For the compound `COc1ccc(C(=O)N2CCC3(CCN(Cc4cc(C(F)(F)F)cc(C(F)(F)F)c4)CC3)CC2)cc1`, the Potency is over 11.4 µM in [1] and over 46 µM in assay [7]. Besides, the activity change, negative = inhibition in assay [2] was 7.47%; in assay [4], 19.2%. Further, the Potency result in [3], in assay [8], in [14], in [17], in assay [15] and in assay [16] was “inactive” throughout. Further, the activity, negative = inhibition in assay [5] is -6.24%. Moreover, the result in assay [13] was inactive.
For `COc1cccc(Cn2c(=O)c(-c3ccc(Cl)cc3)nc3cnc(N4CCNCC4)nc32)c1`, the Potency in [1] is over 11.4 µM; in assay [6], over 9.22 µM. For the same compound, the Potency entry in assay [14], in assay [17], in [9], in assay [10], in [11] and in assay [12] was “inactive” in each case. In addition, the Potency entry in assay [15] is “inactive”. In [13], the outcome was inactive.
